Rows were chosen to be rich in hits. Some 8.1% of all compounds tested hit in one or more screens of this group.
PINK1 expr mod: changes PINK1 expression | PINK1 immunofluorescence, high-content cytometry, 24 h | hit rate 0.2% among 410,000 | Potency, µM (titrated, usually from 76.6 µM), without a hit: at the top dose activation (PINK1 increase), usual class: activators; active = well fitted activation curve with a large enough effect; inconclusive = small, poorly fitted or top-dose-only effect; cell line not stated here; note: % of control where 0% means no effect; nearly all actives have a fitted effect of over 65% in size
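Stable cell line treated 24 h with compounds at 5 concentrations (CCCP controls), then fixed and immunostained for PINK1 plus nuclear and cell stains; PINK1 immunofluorescence quantified by laser-scanning microplate cytometry.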
ClpP mod: qHTS Assay for Activators of ClpP. hit rate 1.9% among 340,000. ATP-dependent Clp protease proteolytic subunit (Bacillus subtilis (strain 168)), P80244. purified B. subtilis ClpP, FRET peptide cleavage, 20 min. AID 651965, 2013. Potency, µM (doses to about 57.5 µM), without a hit: top-dose activity change, negative = active; active = well fitted falling curve with a large enough effect; inconclusive = small, poorly fitted or top-dose-only effect; inactive = no such curve, though single readings can be large or run the other way; note: the source files actives as falling curves though it sought activators and does not explain the sign; nearly all actives have a fitted effect of over 65% in size
Target sequence (P80244 whole entry, looked up): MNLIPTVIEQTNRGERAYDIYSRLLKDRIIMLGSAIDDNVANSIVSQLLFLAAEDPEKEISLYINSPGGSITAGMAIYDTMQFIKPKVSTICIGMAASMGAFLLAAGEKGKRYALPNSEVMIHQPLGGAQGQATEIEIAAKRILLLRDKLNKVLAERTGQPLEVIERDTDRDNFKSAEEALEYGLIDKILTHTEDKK
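FRET quenching reversal measured ClpP activation: 10 microg/mL B. subtilis ClpP at pH 8 with the FRET-FV decapeptide, read at 430 nm after 320 nm excitation. The 20-min minus 0-min signal was scaled between DMSO/no-enzyme wells and ADEP (5.8 microM final).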
Sfp PPTase inh: blocks B. subtilis Sfp PPTase activity; Q9F4F7; Biochemical Sfp PPTase activity, qHTS; Potency, µM, without a hit: largest response in the series, negative = inhibition, hits mostly inhibitors; hit rate 3.5% among 310,000;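 note: the enzyme is Sfp with the accession as filed and its product quenches rhodamine fluorescence; 0% = enzyme reaction without inhibitor and -100% = no enzyme wells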
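Compounds were incubated with enzyme (final 15 nM) for 15 min at room temperature before substrate addition started the reaction. Fluorescence at 525 nm excitation, 598 nm emission was recorded immediately and after 30 minutes.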
Epigenetic reg: regulators of epigenetic silencing causing reporter derepression in mouse cells. murine LDR cells, GFP reporter derepression, 30 h. Potency, µM (titrated, usually from 53.9 µM), for inactives: top-dose GFP activation, usual class: activators. hit rate 0.2% among 280,000. AID 1865; note: % of control where 0% means no effect; nearly all actives have a fitted effect of over 60% in size
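Derepression of a silenced CMV-GFP reporter in murine LDR cells is scored by enumerating GFP-positive cells with a laser-scanning microplate cytometer after 30 hours of treatment at 37 C.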
RORgamma inh: inhibitors of mouse ROR gamma transcriptional activity | hit rate 5.4% among 310,000 | AID 2551 | P51450 | Drosophila S2 Gal4-RORgamma UAS-luciferase reporter, 20 h | Potency, µM (doses to about 53.6 µM), for inactives: at the highest dose activity change, negative = inhibition, most hits filed as inhibitors; note: % is set by controls: 0 for no effect and ±100 for the full control effect; nearly all actives have a fitted effect of over 60% in size
Target sequence (P51450 whole entry, looked up, the tested form may be a part): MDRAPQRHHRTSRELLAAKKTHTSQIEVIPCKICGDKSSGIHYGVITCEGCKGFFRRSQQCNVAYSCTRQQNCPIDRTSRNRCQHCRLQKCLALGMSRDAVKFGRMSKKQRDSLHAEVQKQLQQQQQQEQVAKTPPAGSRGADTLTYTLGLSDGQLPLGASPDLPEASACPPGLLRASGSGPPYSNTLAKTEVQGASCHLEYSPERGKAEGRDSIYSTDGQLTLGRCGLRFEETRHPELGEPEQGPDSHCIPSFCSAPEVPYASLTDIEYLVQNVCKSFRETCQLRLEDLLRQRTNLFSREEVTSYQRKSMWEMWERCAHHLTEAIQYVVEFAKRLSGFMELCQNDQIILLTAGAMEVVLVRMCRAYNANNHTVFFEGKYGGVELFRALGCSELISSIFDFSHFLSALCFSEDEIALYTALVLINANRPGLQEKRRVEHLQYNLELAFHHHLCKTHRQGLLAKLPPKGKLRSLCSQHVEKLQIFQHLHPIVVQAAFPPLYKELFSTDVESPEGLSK
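Stably transfected Drosophila Schneider cells are the test system, with ROR gamma fused to Gal4 and luciferase under UAS control; luminescence is read after 20 hr of 700 uM copper sulfate induction at ambient temperature.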
VP16 counter: inhibits Gal4-VP16 luciferase reporter, ROR gamma counter-screen; Drosophila S2 Gal4-VP16 UAS-luciferase, luminescence, 20 h; Potency, µM (top dose mostly 53.6 µM), for inactives: top-dose activity, negative = inhibition, actives largely listed as inhibitors; hit rate 3.5% among 310,000;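 note: Gal4-VP16 expression switched on by copper sulfate through the metallothionein promoter; % is set by controls: 0 for no effect and ±100 for the full control effect; nearly all actives have a fitted effect of over 50% in size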
Starred values were filed as active, the others as inactive; ? = inconclusive; · = no result given; [ ] = remark or other dose. Unless noted, calls come from the whole dose curve; as a rule, active = well fitted curve in the direction sought with a large enough effect; inconclusive = small, poorly fitted or top-dose-only effect, or another doubt; inactive = no such curve, though single readings can be large; an effect the other way counts as inactive or inconclusive. Potency is the fitted concentration of half-maximal effect.

SMILES	PINK1 expr mod	ClpP mod	Sfp PPTase inh	Epigenetic reg	RORgamma inh	VP16 counter
CC(C)(C)OC(=O)N1CCC(c2c(C(=O)N3CCN(c4ccccc4)CC3)cnn2-c2ccccc2)CC1	-1%	-1%	·	-1%	·	·
O=C1Nc2ccccc2N(O)N1c1ccc(Cl)cc1	2%	·	20%	-4%	2%	-11%
Cc1[nH]n(-c2ccccc2)c(=O)c1C=Nc1cnc2ccccc2c1	-2%	70%	8%	2%	-41%	-10%
COC(=O)C1CCN(Cc2ccc3c(c2)CN(C(=O)C(C)N2CCOCC2)CCO3)CC1 (stereo not drawn)	1%	·	·	·	·	·
CC(C)C(NS(=O)(=O)c1cccc2cccnc12)C(=O)Nc1ccc(OC(F)(F)F)cc1 (stereo not drawn)	1%	0%	·	0%	·	·
N#C/C(=C\c1ccc(-c2cccc(Cl)c2)o1)C(=O)Nc1cccc(C(F)(F)F)c1	1%	-3%	·	11µM*	·	·
O=C(NCC(c1cccnc1)N1CCc2ccccc21)C(=O)Nc1ccccc1F (stereo not drawn)	-2%	-4%	·	1%	·	·
CCc1nnc(NC(=O)c2ccc(S(=O)(=O)N(C)c3ccccc3)cc2)o1	0%	0%	19%	-5%	0.45µM*	0.56µM*
Cc1ccc(NCc2cccn2-c2nnc(N3CCC(C(=O)NCc4ccccc4C)CC3)s2)cc1	0%	1%	·	0%	·	·
CCOc1ccccc1NC(=O)C1CCN(S(=O)(=O)c2ccc3[nH]c4c(c3c2)CCCCC4)CC1	0%	?	·	-2%	·	·
O=C(NCc1ccco1)c1cc2nc(-c3cccs3)cc(C(F)(F)F)n2n1	3%[38.3 µM]	35µM*	-20%	0%	3%	-1%
CCC(c1nnc(SCC(=O)Nc2cc(S(C)(=O)=O)ccc2Cl)n1Cc1ccccc1)N(C)C (stereo not drawn)	-2%	32µM*	14%	·	6%	-6%
COc1ccnc(CSC(N)=Nc2ccccc2OC)c1	-1%	-4%	32µM*	3.5µM*	-101%	?
Cc1ncc2c(c1CNC(=O)c1ccc3c(c1)OCO3)CCN(C(=O)c1csc3c1CCCC3)C2	0%	·	·	·	·	·
CCc1ccc(Oc2c(C(F)(F)F)oc3c(CN4CCC(C)CC4)c(O)ccc3c2=O)cc1	19%	1%	·	0%	·	·
COc1cc(-c2nc3c4ccccc4nc(=S)n3[nH]2)cc(OC)c1OC	5%	·	-7%	·	1.4µM*	1.4µM*
O=S1(=O)C=C(Sc2nc3cc(Cl)ccc3o2)c2ccccc21	0%	-2%	?	-1%	5.6µM*	2.5µM*
Cc1ccc2[nH]c3c(c2c1)CN(C(=O)CN1CCN(C(=O)c2ccco2)CC1)CC3	·	·	7%	1%	15%	-5%
CN(CC1COCCO1)C(=O)c1cnn(-c2nccc(-c3ccccc3C(F)(F)F)n2)c1C1CC1 (stereo not drawn)	0%	·	·	·	·	·
O=C(O)/C=C\C(=O)Nc1cccc(NC(=O)c2ccccc2)c1	-1%	·	-10%	-6%	14%	-8%
CC(C1CC1)N(Cc1ccccc1)C(=S)Nc1ccccc1Cl (stereo not drawn)	8%	-1%	14%	-1%	10µM*	?
N#CC1=C(SCC(=O)Nc2ccccc2)NC(=O)CC1c1ccco1 (stereo not drawn)	?	-3%	·	·	·	·
CCCc1cc(C(=O)Nc2nccs2)cs1	11%[38.3 µM]	-2%	10%	0%	5µM*	7.9µM*
S=C(NCCc1ccc(Cl)cc1)NC1CC1	2%	2%	24%	0%	2.5µM*	8.9µM*
CCC1=Nc2ccccc2NC2=C1C(=O)CCC2	2%	-3%	35µM*	-2%	-13%	5%
SMILES	PINK1 expr mod	ClpP mod	Sfp PPTase inh	Epigenetic reg	RORgamma inh	VP16 counter
C=CCN=C1NN=C(c2cc(C)n(CCOC)c2C)CS1	2%	1%	40µM*	-1%	1µM*	-83%
Cc1ccc(Nc2cc(C)c(O)c(C)c2)cc1	5%	-2%	?	·	8.9µM*	?
CC(=O)ON(C(C)=O)c1ccc(/C=C2/C=Cc3ccccc32)cc1	·	-2%	·	·	·	·
CN(C)/[N+]([O-])=N\Oc1cc(OC(=O)c2ccc(N)cc2)c([N+](=O)[O-])cc1[N+](=O)[O-]	-1%	·	·	·	·	·
CC(C)CNC(=O)C1=CC(c2ccc3c(c2)OCO3)=NS(=O)(=O)N1C	-1%	-1%	·	-4%	·	·
CCN1C(=O)CC(c2ccco2)Sc2ccccc21 (stereo not drawn)	1%[38.3 µM]	-1%	40µM*	0%	-29%	20%
O=[N+]([O-])c1ccc(Sc2cccc[n+]2[O-])c2nonc12	9%	2%	1.3µM*	?	1µM*	1µM*
COc1ccc([C@H]2C(C#N)=C([S-])N[C@](C)(O)[C@@H]2[n+]2ccccc2)cc1	0%	-3%	25µM*	0%	0%	9%
O=C(COC(=O)c1cc(-c2ccc(Cl)s2)nc2ccccc12)NCc1ccco1	12%	-3%	13µM*	-1%	-20%	-7%
Cc1nnsc1C(=O)NC1CCCc2c1cnn2-c1ccc(F)cc1F (stereo not drawn)	1%	-1%	14%	·	?	7.1µM*
CCCCOc1ccc(S(=O)(=O)Nc2cccnc2)cc1	·	-1%	11%	1%	-31%	11µM*
O=C1N/C(=C\c2ccc(O)cc2)C(O)=C1C=NCc1ccccc1	7%	-12%	11%	?	4µM*	?
Cc1cnc(SCC2CCCO2)nc1C1CCCN(C(=O)C2=NNC(=O)CC2)C1 (stereo not drawn)	0%	·	·	·	·	·
N#C/C(=C/c1cccn1-c1cccc(C(=O)O)c1)c1ccc(F)cc1	-1%	1%	19%	1%	21%	-2%
CCCCOc1cccc(C(=O)NC(=S)Nc2cccc(C(F)(F)F)c2)c1	4%	1%	-27%	2%	4.5µM*	2.8µM*
CN(C)C(=S)N=Nc1[nH]c2ccccc2c1O	5%	1%	-19%	?	0.89µM*	5.6µM*
Cc1ccc(CN2C(=O)N/C(=C\c3ccc(N4CCOCC4)cc3)C2=O)cc1	?	3%	9%	?	-73%	11µM*
O=C(NC(=S)Nc1ccc(Cc2ccncc2)cc1)c1ccccc1	1%	33%	-14%	-1%	?	?
CC(C)(C)c1cccc(S(=O)(=O)N2CCN(c3nc(-c4cccs4)nc4ccccc34)CC2)c1	0%	4%	·	·	·	·
